Test results reported in ChEMBL document CHEMBL4513216, “Probing the Open Global Health Chemical Diversity Library for Multistage-Active Starting Points for Next-Generation Antimalarials” (ACS Infect Dis, 2020).
The whole screen tested about 68,000 compounds, of which about 2,700 (4%) showed an effect of 50% or more. The list comes from a sample in which strong results are over-represented; it also holds similar structures and randomly drawn compounds.

Tested on: Plasmodium berghei
Experiment: Screen against P. berghei liver stage (PbLuc), transformed with Luciferase, at 2uM
Assay type: functional, HepG2
Settings: tested at 2 uM

| Structure (SMILES) | INHIBITION [%] |
| --- | --- |
| Cc1cc(C(=O)N2C[C@@H](C(=O)O)[C@H](C(C)C)C2)cs1 | -3.66 |
| Cc1cnc(NC2CCN(CC(=O)Nc3ccccc3)CC2)nc1C | 76.82 |
| CC(=O)N1CC(Cc2nccc3ccn(C)c23)C1 | 20.08 |
| Cc1ccc(C(=O)N2C[C@@H](NS(C)(=O)=O)[C@H](C(C)C)C2)cc1O | 51.72 |
| CCC(C)(C)NC(=O)CN(Cc1cccc(O)c1)C1CCC(O)CC1 (stereo not drawn) | 6.85 |
| Cc1nc(C(NS(=O)(=O)N(C)C)c2ccccc2F)no1 (stereo not drawn) | -1.56 |
| O=C(NC1CCCN(c2ccc(OC(F)F)cc2)C1)c1c[nH]nn1 (stereo not drawn) | 5.48 |
| CCCN1C[C@H](NC(=O)c2cc(C)no2)[C@@H](c2ccc(OC)cc2)C1 | 18.22 |
| CC(C)C(c1cccnc1)N(C)C(=O)Cc1ccc(O)cc1 (stereo not drawn) | 39.44 |
| CCc1noc(CN2CCC(C(=O)Nc3cnn(CC)c3)CC2)n1 | 49.9 |
| CC(C)C(=O)N(C)Cc1nc(N2CCCC2)ncc1-c1ccncc1 | -6.41 |
| COc1cccc(Cn2cc(N3C(=O)[C@H]4CCCC[C@H]4C3=O)cn2)c1 | -3.8 |
| Cc1ccc(-c2noc([C@H](N)CC(C)C)n2)nn1 | 24.55 |
| Cc1ccoc1C1=NNC(=CN2CCCC(Cn3cncn3)C2)O1 (stereo not drawn) | 3.9 |
| CN(C)C(=O)N1CCC2(CC1)CN(CC1CC1)CC21CCNC1=O (stereo not drawn) | 35.89 |
| O=C(NCc1c(F)cccc1Cl)c1cc(CN2CCCC(O)C2)on1 (stereo not drawn) | 52.51 |
| Fc1cccc(-c2nc(CN3CCOC(Cn4cncn4)C3)co2)c1 (stereo not drawn) | 16.51 |
| O=C(c1ccco1)N1CCOC2(COCCN(c3ncccn3)C2)C1 (stereo not drawn) | 36.06 |
| Cc1cnn(CC2CN(c3nnc(C)c(C)c3C#N)CCO2)c1 (stereo not drawn) | 54.2 |
| CS(=O)(=O)CCOCCNc1ccc2ccc(F)cc2n1 | 35.63 |
| Cn1ccc(C(=O)N2CCC(c3cc(CCO)n(C)n3)C2)n1 (stereo not drawn) | -14.3 |
| Cc1nc(N2CCCC(C)C2)nc2cc(S(C)(=O)=O)ccc12 (stereo not drawn) | -24.78 |

| Structure (SMILES) | INHIBITION [%] |
| --- | --- |
| O=C(O)c1nnn(-c2ccc(C(F)(F)F)cc2)c1-c1ccncc1 | -40.92 |
| O=C(NCCc1ccccc1)N1CCC(C2OCCO2)CC1 | 5.92 |
| COc1ccccc1OC1(C(=O)O)CCN(c2nc(C)cnc2C)CC1 | 33.9 |
| COc1cc(N2CCC3(CC2)OCC(=O)NC3C)ncn1 (stereo not drawn) | -7.03 |
| CCN(Cc1ccncc1)C1CCCN(Cc2ccc(F)cc2OC)C1 (stereo not drawn) | 51.42 |
| Cc1nn(C)cc1C(=O)N1CCCN(C2Cc3ccccc3C2)CC1 | 19.12 |
| O=C(C1CCOCC1)N1CCOC(CC2CCCCC2)C1 (stereo not drawn) | 28.91 |
| Cc1ccc(-c2ccc(Cl)nn2)cc1S(N)(=O)=O | -62.18 |
| CC(=O)Nc1ccc(/C=C/c2ncc(C(=O)O)s2)cc1 | 69.71 |
| CN(Cc1cccs1)C(=O)c1ccc(=O)n(C)c1 | 7.67 |
| CC(=O)Nc1nc(C(=O)NCc2ccc(N3CCOC(C)C3)nc2)cs1 (stereo not drawn) | 13.36 |
| Cc1cccc(CN2C[C@@H]3COC[C@H](NS(C)(=O)=O)[C@@H]3C2)n1 | 32.85 |
| COc1cccc(-c2noc3c2CN(c2nc(C)ncc2C)CC3)c1 | 36.28 |
| Cc1nn(C)cc1Cn1c(=O)c(C)nc2ccccc21 | 21.57 |
| O=C(Nc1cccnc1)C1=Cc2ccccc2OC1 | 3.62 |
| CC(=O)N1CCC2(CC1)CN(C(C)=O)CC21CCNC1=O (stereo not drawn) | 24.36 |
| Cc1ncsc1CN1Cc2cnn(C)c2C(COCC2CC2)C1 (stereo not drawn) | 50.17 |
| CNc1nc(C)c(C(=O)N2CCC(C(O)Cc3ccccc3)CC2)s1 (stereo not drawn) | 40.88 |
| CC(NC(=O)NCc1cccs1)c1ccc2c(c1)CCC(=O)N2 (stereo not drawn) | 16.84 |
| COCCC(=O)N[C@H]1CC[C@H](Nc2nccc(-c3ccncc3)n2)C1 | 24.51 |
| CC(C)N1CCOC(CC(=O)N2CCCN(Cc3ccncc3)CC2)C1 (stereo not drawn) | 18.22 |
| COc1ccc(CC2CN(C(=O)c3coc(C)n3)CCO2)cc1 (stereo not drawn) | -10.03 |

| Structure (SMILES) | INHIBITION [%] |
| --- | --- |
| CC(=O)N(C)Cc1ccccc1NCc1c(C)noc1C | 47.68 |
| Cc1ccc(CN2CCN(c3cncc(N(C)C)n3)CC2=O)cc1C | 27.72 |
| Cc1ncc(CNC2CC(=O)N(CCc3cccc(Cl)c3)C2)n1C (stereo not drawn) | -15.29 |
| CC(C)N1CCO[C@H]2CN(C(=O)c3ccncc3)C[C@H]21 | 19.96 |
| Clc1cccc(C2CCN(c3ncnc4c3CCNC4)C2)c1 (stereo not drawn) | 36.79 |
| O=C1CC(c2ccccc2)C2(CCN(C(=O)c3cnccn3)CC2)N1 (stereo not drawn) | 20.87 |
| Cc1cc(C)cc(-c2cc(C3CCOC3)c(C#N)c(N)n2)c1 (stereo not drawn) | 59.27 |
| O=C1C(Nc2nccn3cnnc23)CCN1c1cccc(Cl)c1 (stereo not drawn) | 34.89 |
| COc1cc(Cl)ccc1C(=O)NCc1n[nH]c(C)n1 | 29.39 |
| COc1c(C2CCCN2Cc2nnc(C3CC3)n2C)c(C)nn1C (stereo not drawn) | 28.1 |
| Cn1ncc2c(=O)[nH]c(CN3CCCC3CC(C)(C)C)nc21 (stereo not drawn) | 70.27 |
| CN(C)C(CNCc1nc(-c2ccsc2)no1)c1cccs1 (stereo not drawn) | 58.14 |
| CC(C)N1CCC2(CC1)CN(C)C(=O)C[C@H]2C(F)(F)F | -24.39 |
| O=C([C@H]1CC[C@@H]2[C@@H](CCN2Cc2nccs2)O1)N1CCOCC1 | 77.07 |
| Cc1nccn1CCC(=O)N1CCC2(CCC(=O)N(CC3CC3)C2)CC1 | -63.27 |
| Cc1nnc2n1CCN(CCC(=O)Nc1sccc1C#N)C2 | -7.41 |
| CC(=O)N(C)CC(=O)Nc1ccc(C)cc1OCc1ccccc1 | 50.03 |
| Cn1c(N)nnc1SCc1cc(Br)ccc1Cl | 55.36 |
| CC(CNC(=O)N1CCNC(=O)CC1)Cc1cccs1 (stereo not drawn) | 57.59 |
| COc1ccc(C(C)NC(=O)Nc2nnc(C)s2)c(OC)c1 (stereo not drawn) | 58.69 |
| Cc1cc(C)n(CC2CCCN2Cc2ncc(C(C)(C)C)o2)n1 (stereo not drawn) | -11.91 |
| COc1ccc(C(C)NCc2c[nH]nc2C)cc1OC (stereo not drawn) | 66.4 |

| Structure (SMILES) | INHIBITION [%] |
| --- | --- |
| Cn1cnc2c1CCN(Cc1csc(-c3ccccc3)n1)C2 | 6.3 |
| COC1CCN(C(=O)c2ccccc2NCc2cccnc2)CC1 | 54.77 |
| CCN1CCN(CC(C)(O)c2cccc(C(F)(F)F)c2)CC1 (stereo not drawn) | 69.41 |
| CC(NCc1ccncc1)c1cc2c(cc1Br)OCCO2 (stereo not drawn) | 42.7 |
| CCN1CCn2c(C)cnc2C12CCN(C(=O)NCC(C)C)CC2 | -29.74 |
| CNC(=O)CS(=O)(=O)C1CCN(S(=O)(=O)c2ccccc2Br)CC1 | 27.5 |
| Fc1ccc(OCCCNC2=NCCN2)cc1 | 6.36 |
| CCC(NC(=O)c1cccc(N2CCCC2=O)c1)c1ccc(OC)cc1 (stereo not drawn) | 30.34 |
| CCn1c(N)nc2cc(C(=O)N3CCC(N4CCCC4)CC3)cnc21 | -12.08 |
| CN1CCN(CCOc2ccc(NC(=O)c3ccoc3)cc2)CC1 | 6.78 |
| Cc1ccn(CC(=O)NCCCOc2ccccc2F)c(=O)c1 | 15.2 |
| CCc1nccn1C1CCCN(C(=O)c2ccc(OC)c(OC)c2)C1 (stereo not drawn) | -14.17 |
| CN(C)C(=O)CN1CC[C@H]2[C@H]1CCN2c1ncccn1 | 22.18 |
| Cc1cc(C)n(CC2(CNC(=O)C(c3ccccc3F)N(C)C)CC2)n1 (stereo not drawn) | 55.85 |
| CCC(C)n1cnc(S(=O)(=O)N(C)c2cccnc2N(C)C)c1 (stereo not drawn) | 11.9 |
| O=C1CC(c2ccncc2)c2c(sc3c2CCCC3)N1 (stereo not drawn) | -5.89 |
| COCC(=O)NC1CC2(CCN(Cc3ccco3)CC2)c2ccccc21 (stereo not drawn) | -40.39 |
| Cn1ccnc1CN(Cc1cccnc1)CC1CCCO1 (stereo not drawn) | 41.82 |
| COC(=O)c1cccc(S(=O)(=O)NC(=O)COC2CCCCC2)c1 | 19.64 |
| COc1ccnc(C(=O)N2CCCC(c3noc(C)n3)C2)c1 (stereo not drawn) | 11.71 |
| CC(C)(CN1CCC(Cc2ccc(CO)cc2)C1)N1CCOCC1 (stereo not drawn) | -57.88 |
| Cn1cc(C(=O)CC2CCCN2C(=O)c2ccncc2F)cn1 (stereo not drawn) | -5.09 |

| Structure (SMILES) | INHIBITION [%] |
| --- | --- |
| CN1CC2(CCN(S(=O)(=O)C3CC3)CC2)c2ccccc21 | 13.26 |
| COCC(C)Nc1ccc(-c2nc(Cc3ccc(F)cc3)no2)cn1 (stereo not drawn) | 31.51 |
| COc1ccc(C)cc1CC(=O)NS(=O)(=O)c1ccc(C(N)=O)cc1 | 43.75 |
| COC(=O)c1ccc(C(=O)NCc2ccc(Br)cc2)cn1 | 38.67 |
| Cc1nc(NC(=O)c2c(-n3cnnn3)sc3c2CCCC3)sc1C | 76.25 |
| O=C1CC(N(C(=O)c2ccc(F)c(F)c2)C2CC2)C(=O)N1 (stereo not drawn) | -20.51 |
| C/C(NC(=O)c1ccco1)=C1/C(=O)C[C@@H]2[C@H]1C2(C)C | 18.11 |
| CC(C)c1noc(CCC(=O)Nc2cc(C(F)(F)F)c[nH]c2=O)n1 | 64.9 |
| COC(=O)N1CC[C@@]2(C1)[C@H](OC)CN(c1ccccc1)S2(=O)=O | 22.01 |
| CCCn1ccc2cc(NC(=O)NCCn3cnnc3CC)ccc21 | 12.58 |
| Cc1cccc(CN2C(=O)C[C@H]3[C@@H]2CCN3CC2CC2)n1 | 3.86 |
| c1ccc2oc(N3CCCC4(CCOC4)C3)nc2c1 (stereo not drawn) | -14.46 |
| Cc1occc1C(=O)N1CCc2c(CNS(C)(=O)=O)cncc2C1 | -15.09 |
| CCN1CCC(NC(=O)Cn2cc(C)c3ccccc32)CC1 | -3.38 |
| CCC(NC(=O)c1cnc(N(C)C)nc1C)c1ccncc1 (stereo not drawn) | 57.34 |
| Cc1cc(NC(=O)C(C)C)n(-c2nc(C)c(C)c(=O)[nH]2)n1 | 27.11 |
| COc1cccc([C@H]2CN(C(=O)c3ccccc3)[C@@H]3CCCN[C@H]23)c1 | 34.48 |
| Cc1cc(NC(=O)CNC2CCCN(c3cccnn3)C2)on1 (stereo not drawn) | -3.06 |
| O=C(N1CCCC1)N1CCCC2(CCN(c3ccsc3)C2=O)C1 (stereo not drawn) | 45.82 |
| Fc1cccc(Cl)c1CN1CCC(c2n[nH]c3ncccc23)CC1 | 53.65 |
